# SARS PLP yeast – blocks SARS-CoV papain-like protease in a yeast assay; S. cerevisiae expressing SARS-CoV PLpro, growth rescue; Potency, µM (doses to about 32.9 µM), for inactives: at the top dose activity, positive = growth rescue, most hits filed as activators; 330,000 tested, 0.19% active; AID 485353; calls by dose curve; further: 0% is about no effect; nearly all actives have a fitted effect of over 55% in size
# NS1 function inh – influenza NS1 inhibition. Potency, µM (doses to about 46.1 µM), without a hit: at the highest dose activity, positive = more growth. 270,000 tested, 0.4% active. AID 2326; calls by dose curve; further: actives are rising curves; nearly all actives have a fitted effect of over 50% in size
#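 Recovery from NS1-induced slow growth read by OD600 in budding yeast switched to galactose assay medium (pH 6.0, -URA) at 1:100 dilution. Compound 23 nl per well; the matching strain lacking NS1 serves as control.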
# AmpC no deterg – inhibitors of E. coli AmpC beta-lactamase without detergent | P00811 | AmpC nitrocefin hydrolysis, absorbance 480 nm, 0.0001% Triton | Potency, µM (series often up to 57.1 µM), for the others: top-dose activity change, negative = inhibition, hits mostly inhibitors | 330,000 tested, 0.52% active | AID 485341;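 further: plate controls were no compound for no effect and no enzyme for full effect; nearly all actives have a fitted effect of over 20% in size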
#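 20 mM phosphate pH 7.0 + 0.01% (detergent screen) or 0.0001% Triton X-100; 5.3 nM AmpC reagent; cpd preinc 15 min RT; nitrocefin (800 uM stock) to start; A480 q20 s × 4 min; Activity was normalised to no-enzyme and no-compound control wells.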
# Giardia FBPA inh-1 – blocks Giardia fructose-bisphosphate aldolase activity | purified Giardia FBPA | Potency, µM (top dose mostly 59.6 µM), for the others: at the highest dose activity, negative = inhibition, most hits filed as inhibitors | 290,000 tested, 0.71% active; further: on the % scale 0 is the no-effect control and ±100 the full control effect; nearly all actives have a fitted effect of over 55% in size
# Target sequence (A8B2U2 whole entry, looked up): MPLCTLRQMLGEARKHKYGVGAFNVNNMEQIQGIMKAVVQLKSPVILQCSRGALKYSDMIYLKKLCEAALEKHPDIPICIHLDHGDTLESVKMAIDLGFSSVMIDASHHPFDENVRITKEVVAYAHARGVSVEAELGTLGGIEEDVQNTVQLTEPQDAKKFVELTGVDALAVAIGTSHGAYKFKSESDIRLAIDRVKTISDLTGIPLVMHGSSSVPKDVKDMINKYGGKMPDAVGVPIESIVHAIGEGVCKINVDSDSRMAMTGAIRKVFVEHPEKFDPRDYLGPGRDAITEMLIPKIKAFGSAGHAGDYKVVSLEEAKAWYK
#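 40 nM FBPA preincubated 10 min at RT with compound (up to 57.5 uM final), then substrate plus GAPDH/TPI/NAD/arsenate coupling and diaphorase/resazurin added. Fluorescence read after 20 min at RT, 525/598 nm.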
# AmpC detergent – inhibitors of E. coli AmpC beta-lactamase with detergent. 370,000 tested, 0.041% active. P00811. AmpC hydrolysis of nitrocefin, absorbance 480 nm, 0.01% Triton. Potency, µM (highest dose often 114 µM), inactives show at the top dose activity change, negative = inhibition, most hits filed as inhibitors;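 further: 0% = no-compound wells and -100% = no-enzyme wells; nearly all actives have a fitted effect of over 25% in size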
#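 AmpC (5.3 nM in the dispensed reagent) in 20 mM phosphate pH 7.0 with 0.01% (detergent screen) or 0.0001% Triton X-100 was preincubated with compounds for 15 min at room temperature. Nitrocefin was then added from an 800 uM solution, and hydrolysis was followed at 480 nm.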
# Giardia growth – Giardia lamblia growth inhibition; shares compounds with Giardia FBPA inh-1; Giardia lamblia trophozoite growth inhibition; Potency, µM (series often up to 57.5 µM), inactives show at the top dose activity change, negative = inhibition, hits mostly inhibitors; 1,500 tested, 5% active; AID 2785;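 further: trophozoites exposed to compound for 48 h at 37 °C; on the % scale 0 is the no-effect control and ±100 the full control effect; nearly all actives have a fitted effect of over 70% in size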
# Mammal cell tox – toxic to mammalian cells in Giardia aldolase counter-screen; Potency, µM (titrated, usually from 57.5 µM), for inactives: top-dose viability change, negative = toxicity, usual class: inhibitors; 1,500 tested, 4% active; shares compounds with Giardia FBPA inh-1; mammalian cell viability counter-screen, qHTS;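 further: Chinese hamster ovary cells used as mammalian cytotoxicity surrogate; viability measured as cellular ATP by luminescence; compound exposure lasted 48 h before reading; on the % scale 0 is the no-effect control and ±100 the full control effect; nearly all actives have a fitted effect of over 60% in size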
# Giardia FBPA inh-2 – confirmation of Giardia fructose-bisphosphate aldolase inhibitors | 1,500 tested, 5% active | shares compounds with Giardia FBPA inh-1 | purified Giardia aldolase enzyme activity, qHTS | Potency, µM (series often up to 57.5 µM), without a hit: at the top dose activity change, negative = inhibition, usual class: inhibitors | AID 2787; further: on the % scale 0 is the no-effect control and ±100 the full control effect; nearly all actives have a fitted effect of over 45% in size
# Rabbit FBPA inh – selectivity test for Giardia aldolase inhibitors: rabbit aldolase. AID 2794. Rabbit muscle FBPA enzyme inhibition, selectivity counter-screen. Potency, µM (highest dose often 57.5 µM), for inactives: at the top dose activity, negative = inhibition, hits mostly inhibitors. shares compounds with Giardia FBPA inh-1. 1,500 tested, 4% active; further: on the % scale 0 is the no-effect control and ±100 the full control effect; nearly all actives have a fitted effect of over 60% in size
# Target sequence (P00883 whole entry, looked up): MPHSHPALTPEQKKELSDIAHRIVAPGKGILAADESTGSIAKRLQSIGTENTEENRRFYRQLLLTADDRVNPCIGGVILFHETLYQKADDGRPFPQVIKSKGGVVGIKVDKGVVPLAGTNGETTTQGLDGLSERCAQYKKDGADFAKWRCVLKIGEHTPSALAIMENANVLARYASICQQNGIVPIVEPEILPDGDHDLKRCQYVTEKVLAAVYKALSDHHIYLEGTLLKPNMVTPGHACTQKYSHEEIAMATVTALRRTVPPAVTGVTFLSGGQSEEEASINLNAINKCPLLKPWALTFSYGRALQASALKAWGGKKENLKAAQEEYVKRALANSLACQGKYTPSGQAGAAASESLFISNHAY
# GAPDH coupling – counter-screen for Giardia aldolase inhibitors: GAPDH coupling enzyme | shares compounds with Giardia FBPA inh-1 | GAPDH coupling enzyme counterscreen, biochemical, qHTS | Potency, µM (doses to about 57.5 µM), for the others: at the highest dose activity change, negative = inhibition, actives largely listed as inhibitors | 1,500 tested, 6% active | AID 2795; further: on the % scale 0 is the no-effect control and ±100 the full control effect; nearly all actives have a fitted effect of over 55% in size
# An asterisk follows results filed as active; ? = inconclusive; nt = no result shown; [ ] = another dose, or the depositor's remark. Sampled rows, rich in hits. Any-hit rate of the full collection: about 1.4%. Unless noted, the call rests on the fitted dose curve; in most records, active means well fitted curve in the direction sought with a large enough effect; inconclusive means small, poorly fitted or top-dose-only effect, or another doubt; inactive means no such curve, though single readings can be large; an effect the other way counts as inactive or inconclusive. Potency means the concentration at half of the fitted maximal effect.
SMILES,SARS PLP yeast,NS1 function inh,AmpC no deterg,Giardia FBPA inh-1,AmpC detergent,Giardia growth,Mammal cell tox,Giardia FBPA inh-2,Rabbit FBPA inh,GAPDH coupling
COc1nc(N)c(S(=O)(=O)c2ccccc2)cc1C#N,-1%,5%,-30%,1%,0%,nt,nt,nt,nt,nt
CCOC(=O)C1=C(c2ccccc2)N(C)C(=O)NC1c1ccc(OC(F)F)c(OC)c1 (stereo not given),9%,-1%,43%,4%,-6%,nt,nt,nt,nt,nt
O=S(=O)(c1ccc(Br)cc1)c1nnn2c1nc(NCc1cccs1)c1sccc12,nt,nt,nt,nt,14%,nt,nt,nt,nt,nt
Cc1cccc(NC(=O)CSc2n[nH]c(-c3ccncc3)n2)c1C,2%,0%,-4%,22µM*,4%,14%,-2%,6%,15%,17%
O=[N+]([O-])c1cccc(CN2CCN(Cc3ccc(Cl)cc3)CC2)c1,-2%,nt,-1%,18µM*,-2%,?,-11%,6%,2%,9%
CCCCc1nnc(NC(=O)CSCc2cc(=O)n3cc(C)sc3n2)s1,-3%,-5%,-20%,4µM*,3%,7%[38.3 µM],?,?,19%,-5%
Cc1cccc(OCc2nn[nH]n2)c1C,3%,8%,-13%,14µM*,-19%,26%,-4%,4%,13%,16%
O=C(Nc1cccc(S(=O)(=O)N2CCCC2)c1)c1ccco1,-10%,nt,-20%,nt,nt,nt,nt,nt,nt,nt
Cc1cc2ncn(C(=O)N3CCOCC3)c2cc1C,3%,3%,-10%,-2%,0%,nt,nt,nt,nt,nt
COc1ccc(C2CC(c3ccccc3)n3nc(NC(=O)c4cccs4)nc3N2)cc1 (stereo not given),0%,?,-30%,6%,-8%,nt,nt,nt,nt,nt
CCN(CC)c1ccc(N=Nc2ncn[nH]2)cc1,-7%,nt,-22%,3.5µM*,-3%,?,32µM*,-7%,1%,-15%
CSCC[C@H](NC(=O)[C@@H]1CCCN1C(=O)CNC(=O)[C@H](CCCCN)NC(=O)[C@H](Cc1cnc[nH]1)NC(=O)[C@H](CO)NC(=O)[C@H](CC(C)C)NC(=O)[C@H](CCCNC(=N)N)NC(=O)[C@@H]1CCCN1C(=O)[C@H](CCCNC(=N)N)NC(=O)[C@H](CCC(N)=O)NC(=O)[C@H](CCCNC(=N)N)NC(=O)[C@H](CCCNC(=N)N)NC(=O)[C@H](Cc1ccccc1)NC(=O)[C@@H](N)CCCCN)C(=O)N1CCC[C@H]1C(=O)N[C@@H](Cc1ccccc1)C(=O)O,nt,nt,nt,8%,nt,nt,nt,nt,nt,nt
CCNC(=S)NNc1ccccc1,-3%,-40%,-6%,11µM*,-1%,-13%[10.4 µM],11%,3%,11%,2%
CC1Cc2cc(S(=O)(=O)CCC(=O)NCc3ccccc3Cl)ccc2N1C(=O)C1CC1 (stereo not given),nt,nt,nt,nt,15%,nt,nt,nt,nt,nt
COc1cc(/C=N/Nc2nc(=O)[nH]nc2C)cc([N+](=O)[O-])c1O,-1%,4%,-36%,20µM*,0%,?,19%,-15%,-21%,-15%
O=C(CCCn1c(=O)[nH]c2cc(Cl)ccc2c1=O)NCC1CCCO1 (stereo not given),-2%,6%,-18%,0%,?,nt,nt,nt,nt,nt
Nc1cccc2[nH]c(C(F)(F)F)nc12,-9%,nt,-54%,20µM*,-5%,-22%,?,?,-13%,-24%
Nc1ccc2nc(Cc3ccccc3)[nH]c2c1,1%,17%,-24%,16µM*,-10%,-6%[10.4 µM],-8%,-16%,-9%,-3%
CNC(=S)N/N=C/c1ccccc1OCC(=O)O,0%,-2%,-36%,20µM*,-5%,?,-2%,-8%,-1%,-7%
COc1cc(/C=N/Nc2nc(C)cc(C)n2)cc(OC)c1OC,3%,15%,-14%,16µM*,3%,6%,2%,2%,0%,10%
O=C(Nc1ccccc1)N1CC2(CCN(C(=O)c3ccncc3)CC2)C1,nt,nt,nt,5%,nt,nt,nt,nt,nt,nt
O=C(O)c1[nH]c(=O)[nH]c(=O)c1CN1CCCCC1,nt,-4%,nt,nt,nt,nt,nt,nt,nt,nt
COc1ccccc1CNc1ncccn1,nt,0%,-9%,18µM*,-14%,-2%[10.4 µM],18%,-3%,2%,6%
CN(C)CCCNS(=O)(=O)c1ccc(N2CCN(Cc3ccc4c(c3)OCO4)CC2)c([N+](=O)[O-])c1,0%,3%,64%,14µM*,-6%,-17%,0%,-7%,-1%,14%
Cc1c(C#N)c(O)n(CCO)c(=O)c1N=Nc1ccc2c(c1)COC2=O,5%,6%,-20%,20µM*,10%,?,-5%,?,-28%,-21%
SMILES,SARS PLP yeast,NS1 function inh,AmpC no deterg,Giardia FBPA inh-1,AmpC detergent,Giardia growth,Mammal cell tox,Giardia FBPA inh-2,Rabbit FBPA inh,GAPDH coupling
CCOC(=O)c1sc(NC(=O)CSc2n[nH]c(-c3ccccc3)n2)c(C#N)c1C,-25%,-112%,-39%,?,-3%,nt,nt,nt,nt,nt
COCCN1C(=O)C(O)=C(C(=O)c2cccs2)C1c1ccccc1 (stereo not given),11%,-2%,-19%,3%,1%,nt,nt,nt,nt,nt
CSc1ccccc1NC(=O)C1=CC(c2cccs2)=NS(=O)(=O)N1C,-2%,-2%,-44%,-10%,-19%,nt,nt,nt,nt,nt
Cc1ccsc1C1C(C#N)=C(N)OC2=C1C(=O)CCC2 (stereo not given),-1%,0%,-23%,18µM*,0%,37%,17%,-27%,-30%,?
O=c1nc(N/N=C/c2c[nH]c3ccccc23)cn[nH]1,0%,-8%,-20%,18µM*,5%,3%,2%,-2%,0%,2%
COc1ccc(C(=O)NC(=S)N2CCOCC2)cc1Br,-2%,-15%,-13%,16µM*,0%,?,-2%,-2%,5%,7%
Cc1ccc2nc(C)cc(N3CCOCC3)c2c1,nt,7%,nt,-5%,-1%,nt,nt,nt,nt,nt
CCn1c(O)c(C(c2ccccn2)c2c(O)n(CC)c(=S)[nH]c2=O)c(=O)[nH]c1=S,2%,-7%,-2%,18µM*,0%,18%[10.4 µM],5%,-6%,12%,11%
O=C(CN1CCN(c2ccccc2F)CC1)Nc1nnc(C(F)(F)F)s1,-1%,-1%,-12%,-2%,-3%,nt,nt,nt,nt,nt
Cc1ccc(NC(=O)Cn2ccsc2=N)c([N+](=O)[O-])c1,1%,-2%,-22%,1%,1%,nt,nt,nt,nt,nt
NCCCC[C@H]1CNC(=S)N1CCCCC1CCCCC1,1%,2%,56%,12%,-3%,nt,nt,nt,nt,nt
O=C(COc1ccc(Cl)cc1)N1CCN(Cc2ccc([N+](=O)[O-])cc2)CC1,-7%,nt,93%,22µM*,-15%,-8%[10.4 µM],-5%,-2%,2%,8%
O=C(O)c1cccc2[nH]c(C(F)(F)F)nc12,-10%,-2%,-15%,-25%,?,nt,nt,nt,nt,nt

# From PubChem
